Measured potencies and affinities stand elsewhere. The source made the active and inactive calls.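 How the source made its calls: active means signal falls, with fitted half-maximal concentration at most twice the top valid dose tested; inconclusive means flat curve with partial signal loss, or poor curve fit; inactive means the rest, including signal rising instead.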
Each compound was assayed against DNA repair and recombination protein RAD54-like (Homo sapiens) (UniProt Q92698) (assay: inhibitors of human RAD54 branch migration, confirmation, biochemical, fluorescence, cherry-picked samples, dose series (AID 651657)). Settings: FAM/BHQ fluorescence, 60 min; series mostly up to 50 µM; activity change, negative = inhibition: at the top concentration.
DNA repair and recombination protein RAD54-like (Homo sapiens), sequence (Q92698 whole entry, looked up): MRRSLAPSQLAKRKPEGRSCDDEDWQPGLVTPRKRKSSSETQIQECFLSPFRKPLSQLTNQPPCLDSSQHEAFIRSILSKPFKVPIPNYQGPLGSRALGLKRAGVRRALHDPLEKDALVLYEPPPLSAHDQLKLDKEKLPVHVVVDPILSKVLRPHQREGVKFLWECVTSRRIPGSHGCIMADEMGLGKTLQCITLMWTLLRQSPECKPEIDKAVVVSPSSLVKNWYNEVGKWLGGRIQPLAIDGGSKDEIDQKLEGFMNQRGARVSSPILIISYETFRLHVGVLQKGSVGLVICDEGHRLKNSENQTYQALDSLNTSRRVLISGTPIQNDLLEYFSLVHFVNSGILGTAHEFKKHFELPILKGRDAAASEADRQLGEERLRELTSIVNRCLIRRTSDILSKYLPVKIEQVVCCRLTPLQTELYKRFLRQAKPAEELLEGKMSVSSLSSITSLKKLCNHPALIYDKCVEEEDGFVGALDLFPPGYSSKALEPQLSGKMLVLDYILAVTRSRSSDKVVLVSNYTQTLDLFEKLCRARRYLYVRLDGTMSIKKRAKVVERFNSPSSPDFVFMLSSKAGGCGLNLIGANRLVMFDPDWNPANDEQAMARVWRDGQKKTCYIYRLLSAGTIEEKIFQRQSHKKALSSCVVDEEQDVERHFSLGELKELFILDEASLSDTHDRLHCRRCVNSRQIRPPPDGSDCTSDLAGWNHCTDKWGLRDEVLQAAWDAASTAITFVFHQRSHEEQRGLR

Activity change, negative = inhibition, inactive:
COc1cc(NC(=O)c2cccnc2Sc2ccc(C)c(C)c2)cc(OC)c1OC -3.49%, Cc1ccc(S(=O)(=O)CCSc2ccc(C(F)(F)F)cn2)cc1 4.28%, CCCC(c1nnnn1Cc1ccc(OC)cc1)N1CCN(c2ccccc2)CC1 (stereo not drawn) -0.873%, CCOC(=O)C1C(=O)NC(N2CCN(c3ccccc3)CC2)=NC1c1ccco1 (stereo not drawn) 0.305%, O=C(Nc1ccc2c(c1)OCO2)c1cc(-c2ccncc2)nc2ccccc12 -13.1%, c1ccc(-c2nnc(SCc3nc4ccccc4[nH]3)o2)cc1 1.58%, O=C(Nc1nnc(COc2ccc(F)cc2)s1)c1ccco1 7.04%, CCC(=O)N(Cc1cc2cc(OC)ccc2[nH]c1=O)c1cc(C)ccc1C 0.681%, CCN1CCN(c2cc(C)c3cc(NC(=S)N4CCC5(CC4)OCCO5)ccc3n2)CC1 -7.13%, CCOC(=O)c1[nH]c2cc3c(cc2c1CCCN1C(=O)c2ccccc2C1=O)OCCO3 7.51%, Cc1nc2oc3c(=O)[nH]cnc3c2c2c1COC(C)(C)C2 -17.4%, COC(=O)C1=C(C)Nc2nc3ccccc3n2C1c1ccccc1F (stereo not drawn) 7.88%, Cc1c(Cl)ccc(S(=O)(=O)NCCCn2ccnc2)c1Cl 3.66%, CC(C)CSc1ncc(-c2cccc(C(F)(F)F)c2)cn1 0.208%, O=C1C(c2ccc(F)cc2)N(C2CCCCC2)C(=O)CN1C1CCCC1 (stereo not drawn) -0.016%, Cc1ccc(S(=O)(=O)N2CCOCC2)c(C)c1NS(C)(=O)=O -2.78%, Cc1cccc2cc3c(N)c(C#N)sc3nc12 -4.31%, Cc1ccc(OCC(=O)Nc2cccc(-c3nnc(-c4ccccc4)o3)c2)c(C)c1 3.6%, O=c1cc(CSc2n[nH]c(=O)n2C2CC2)c2ccc(O)cc2o1 -3.13%, C=CCN1C(=O)C(C)(C)Nc2ccccc21 -1.14%, Cc1ccc(S(=O)(=O)NCCCNS(=O)(=O)c2ccccc2[N+](=O)[O-])cc1 6.57%, CN1CCN(CC(=O)Nc2nc(-c3c[nH]c4ccccc34)cs2)CC1 -12.8%, CCN1CCN(c2cc(C)c3cc(NC(=S)N4CC(C)CC(C)C4)ccc3n2)CC1 (stereo not drawn) -0.101%
